Lamin A splicing: modulators of lamin A splicing | actives 0.01% (n = 200,000) | AID 1487 | HeLa LMNA splicing GFP/RFP minigene ratio, 48 h | Potency, µM (series often up to 46.1 µM), for the others: top-dose ratio change, negative = inhibition, actives largely listed as inhibitors; active = well fitted inhibition curve with a large enough effect in the signal ratio, with a control signal flat, not every such curve was filed as active; inconclusive = small, poorly fitted or top-dose-only effect, or effect the other way, or a change in a side signal; the % refers to the signal ratio; note: % is set by controls: 0 for no effect and ±100 for the full control effect
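S3 HeLa cells stably expressing lamin A-EGFP splicing minigene plus DsRed2, 600 cells/well, 48 h compound exposure at 37C. Laser-scanning cytometry; analysed as GFP (500-530 nm)/RFP (575-640 nm) total intensity ratio; 0.5% DMSO vehicle.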
HPGD block: inhibitors of human 15-hydroxyprostaglandin dehydrogenase (HPGD). P15428. purified HPGD, NADH fluorescence kinetic, PGE2 substrate. actives 4.3% (n = 150,000). Potency, µM, for inactives: at the highest dose activity change, negative = inhibition, hits mostly inhibitors; note: % is set by controls: 0 for no effect and ±100 for the full control effect
Target sequence (P15428 whole entry, looked up): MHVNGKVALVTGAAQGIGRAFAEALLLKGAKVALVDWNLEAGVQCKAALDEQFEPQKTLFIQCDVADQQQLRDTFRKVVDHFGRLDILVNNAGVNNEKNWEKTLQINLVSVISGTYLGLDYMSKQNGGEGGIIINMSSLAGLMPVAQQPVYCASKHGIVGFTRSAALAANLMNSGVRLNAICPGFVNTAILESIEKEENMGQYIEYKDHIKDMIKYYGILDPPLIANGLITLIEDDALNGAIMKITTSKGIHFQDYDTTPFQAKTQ
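NADH formation kinetics: reaction with 30 uM PGE2 and 1 mM NAD+ (final), 20 nM enzyme, Tris-HCl pH 8 with Tween 20, after 15 min compound preincubation at room temperature. Fluorescence change, last versus first of five reads.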
ALDH1A1 inh: blocks purified human ALDH1A1 activity; actives 7.3% (n = 220,000); Potency, µM (highest dose often 75.3 µM), for inactives: top-dose activity, negative = inhibition, hits mostly inhibitors; AID 1030; Purified ALDH1A1, NADH fluorescence, propionaldehyde substrate;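 note: plate controls were no enzyme wells and a reference inhibitor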
HTT ATP protect: protects HTT-Q103 PC12 cells, measured by ATP | PC12 HTT-Q103 induced, cytoprotection, ATP luminescence, 40 h | Potency, µM (doses to about 56.4 µM), without a hit: cytoprotection (ATP increase), usual class: activators | actives 0.14% (n = 230,000); active = well fitted curve in the direction sought with a large enough effect; inconclusive = small, poorly fitted or top-dose-only effect, or another doubt; inactive = no such curve, though single readings can be large; an effect the other way counts as inactive or inconclusive; note: % of control where 0% means no effect; nearly all actives have a fitted effect of over 45% in size
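Quantitative HTS on tebufenozide-induced (100 nM) PC12 cells expressing HTTQ103 exon 1–GFP; compounds tested as a concentration series; survival measured via cellular ATP.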
KDM4E inh: JMJD2E (human) inhibition | AID 2147 | actives 1.6% (n = 230,000) | JMJD2E catalytic domain, FDH-coupled NADH fluorescence (FDH is formaldehyde dehydrogenase) | Potency, µM (doses to about 57.1 µM), for inactives: top-dose activity change, negative = inhibition, actives largely listed as inhibitors;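 note: 0% = wells with enzyme and -100% = buffer wells without enzyme; nearly all actives have a fitted effect of over 50% in size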
Target sequence (B2RXH2 1-337 limits assumed): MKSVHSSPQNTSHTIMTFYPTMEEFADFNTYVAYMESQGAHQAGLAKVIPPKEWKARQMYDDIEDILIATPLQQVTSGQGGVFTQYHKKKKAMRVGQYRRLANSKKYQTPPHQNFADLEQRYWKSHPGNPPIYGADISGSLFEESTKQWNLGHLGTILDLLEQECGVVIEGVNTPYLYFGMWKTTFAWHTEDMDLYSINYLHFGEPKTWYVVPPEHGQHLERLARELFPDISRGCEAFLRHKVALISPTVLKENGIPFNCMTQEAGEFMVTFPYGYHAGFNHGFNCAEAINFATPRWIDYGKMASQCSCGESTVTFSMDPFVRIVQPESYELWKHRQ
HttQ103 aggreg: inhibitors of mutant huntingtin aggregate formation in PC12 cells; AID 1688; actives 1.1% (n = 220,000); Potency, µM (doses to about 46.1 µM), without a hit: at the top dose activity change, negative = inhibition, usual class: inhibitors; PC12 HttQ103-GFP aggregates, Acumen cytometry, 40 h; active = well fitted curve in the direction sought with a large enough effect; inconclusive = small, poorly fitted or top-dose-only effect, or another doubt; inactive = no such curve, though single readings can be large; an effect the other way counts as inactive or inconclusive; note: % is set by controls: 0 for no effect and ±100 for the full control effect; nearly all actives have a fitted effect of over 60% in size
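Huntingtin Q103 exon 1–GFP aggregates in induced PC12 cells (100 nM tebufenozide) were quantified by cytometry from lysates, with compounds dosed in titration.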
The depositor's hits bear a star; u = inconclusive; x = not tested or not shown; ! = a repeat was not active; [ ] = another dose, or the depositor's remark. Compounds with a hit are over-represented: about 9.2% of the library has one in this group of screens. Unless noted, calls come from the whole dose curve; as a rule, active = well fitted inhibition curve with a large enough effect (not every such curve was filed as active); inconclusive = small, poorly fitted or top-dose-only effect, or another doubt; inactive = no such curve, though single readings can be large or run the other way. Potency is the fitted concentration of half-maximal effect.

SMILES	Lamin A splicing	HPGD block	ALDH1A1 inh	HTT ATP protect	KDM4E inh	HttQ103 aggreg
CN(C)/C=C1\Cc2ccccc2C1=O	x	x	x	9.0%[10 µM]	u	-8.6%[9.22 µM]
COc1ccccc1CN1CCC2(CC1)CCN(S(C)(=O)=O)CC2	x	0.9%	-8.2%	-4.9%	x	x
Cc1ccc(SCCC(=O)N2CCC(C(N)=O)CC2)cc1	3.8%	x	-13.7%	-15.5%[10 µM]	-2.1%	4.8%
Cc1ccc(NC(=O)Cn2c(=O)ccc3cc(S(=O)(=O)N4CCC(C)CC4)ccc32)cc1C	-2.9%[46 µM]	x	x	x	x	x
CCOC(=O)c1ccc(NC(=O)Cn2nnc(-c3ccccc3)n2)cc1	u	x	25.1µM*	-48.7%	u	u
CC1Cc2ccccc2N1C(=O)CN1C(=O)COc2ccccc21 (configuration not stated)	7.0%	-9.7%	16.0%	-0.3%	-5.7%	7.6%
CC12CCC(c3n[nH]c(=S)nc31)C2(C)C (configuration not stated)	1.5%	u	20µM*	x	-2.2%	u
CC1CC(=O)c2cnc(NCC3CCCO3)nc2C1 (configuration not stated)	-4.7%	-28.4%	u	-9.1%[10 µM]	0.5%	-1.1%
O=[N+]([O-])c1ccc(O)c(/C=N/NC2=NS(=O)(=O)c3ccccc32)c1	-6.5%[46 µM]	x	u	-4.0%[10 µM]	22.4µM*	u
CCn1c(-c2ccccc2)c[nH]c1=S	4.7%	-28.3%	28.2µM*	3.7%	u	-6.9%
CCOc1cc(/C=C2\CCC/C(=C\c3cc(Cl)c(O)c(OCC)c3)C2=O)cc(Cl)c1O	290.3%	15.8µM*	2.51µM*	-66.6%	-5.7%	5.7%[9.22 µM]
COc1cccc(NC(=O)CSc2nnc(Cc3cccn3C)n2-c2ccc(F)cc2)c1	-12.4%	-21.6%	14.1µM*	-13.1%	-10.5%	23.1%
CCn1c(-c2ccc(C(C)(C)C)cc2)n[nH]c1=S	-11.3%	u	u	18.8%[10 µM]	u	u
O=C(O)c1ccc(N2C(=O)c3cccc(Oc4ccc(Cl)cc4)c3C2=O)cc1	7.2%	1.41µM*	0.8%	9.7%[10 µM]	u	5.4%
CCCS(=O)(=O)N1CCC(C(=O)NC2CCCCC2C)CC1 (configuration not stated)	3.7%	x	10µM*	-11.8%	-4.3%	4.1%
COC(=O)c1ccc2c(=O)n(-c3ccccc3)c(SCN3C(=O)c4ccccc4C3=O)nc2c1	u	-11.5%	12.6µM*	4.3%[10 µM]	7.0%	-2.2%
CCOc1ccccc1CNS(=O)(=O)c1ccc2c(c1)oc(=O)n2C	-6.9%	-11.1%	-7.9%	-13.7%	3.8%	-14.6%
COC(=O)c1sccc1NC(=O)CSc1ccccc1NS(=O)(=O)c1ccc(F)cc1	-15.2%	-12.7%	u	-14.7%[10 µM]	-4.1%	18.9%
Cc1noc(C)c1-c1ccc2ncnc(NC3CCNCC3)c2c1	u	x	u	-16.7%	x	x
C/C(CC(=O)Nc1ccccc1Cl)=N\NC(=O)C(=O)NCCO	10.6%[46 µM]	x	10µM*	2.9%	26.4%	-25.8%
CCOc1ccc(-c2cc(CCCC(=O)N3CCN(c4ccc(OC)cc4)CC3)no2)cc1	u	-23.7%	20µM*	-4.9%[10 µM]	-2.9%	23.8%
CCn1c(C)[n+](CCOC(C)=O)c2cc(Cl)c(Cl)cc21	x	x	1.5%	-2.1%[10 µM]	15.8µM*	9.7%[9.22 µM]
COc1ccc(CCNC(=O)C2COc3ccccc3C2)cc1OC (configuration not stated)	0.8%[46 µM]	x	x	x	x	x
O=C(c1cc(-c2ccco2)on1)N1CCOCC1	6.7%	-27.3%	u	-5.2%	-18.8%	-6.4%
NC(=O)C1(N2CCCCC2)CCN(C(=O)CSc2nc3ccccc3s2)CC1	-3.1%	-24.5%	25.1µM*	6.2%	-3.2%	16.4%
SMILES	Lamin A splicing	HPGD block	ALDH1A1 inh	HTT ATP protect	KDM4E inh	HttQ103 aggreg
COc1ccc(C(=O)N/N=c2\oc3ccccc3cc2C(=O)NCc2ccccc2)cc1	-1.7%	-5.0%	11.2µM*	-10.0%[10 µM]	0.7%	-26.0%
O=C(O)Cc1ccc(O)c(O)c1	u	u	-2.2%	-67.7%	25.1µM*	-15.2%[9.22 µM]
Nc1cc2nc3ccccc3oc-2cc1=O	x	x	u	-5.3%[10 µM]	12.6µM*	-27.8%[9.22 µM]
CCN(C(=O)CCc1nc(-c2ccc(OC)cc2)no1)c1cc(OC)ccc1OC	u	14.1µM*	-14.0%	-19.3%	u	u
COc1ccc(S(=O)(=O)c2c(C)c(NS(=O)(=O)c3ccccc3)cc(C)c2O)cc1	x	x	8.91µM*	11.6%	3.3%	-0.2%
Cc1cn([C@@H]2C[C@H](N=[N+]=N)[C@H](CO)O2)c(=O)[nH]c1=O	-12.9%	-5.8%	-8.2%[20.9 µM]	0.8%[40.3 µM]	2.3%[25.5 µM]	x
CCc1cc(C(=O)NNC(=O)CCl)sc1C	x	x	u	u	1.5%	u
Cn1c(OCc2ccco2)nc2c1c(=O)n(Cc1ccc(Cl)c(Cl)c1)c(=O)n2C	-17.9%	-15.8%	25.1µM*	5.7%[10 µM]	-2.7%	17.4%
N#Cc1ccccc1-c1ccc2ncnc(NCc3ccccc3)c2c1	6.8%	x	u	-70.9%	x	x
C/C(=N\NC(=O)c1ccccc1O)c1ccc(Br)s1	u	31.6µM*	-14.5%	-39.9%[10 µM]	-5.6%	-8.2%
CCOC(=O)C1(C)/C(=N/Nc2ccccc2OC)C(=O)C(=O)N1c1ccccc1 (configuration not stated)	2.8%[46 µM]	x	23.8µM*	x	25.1µM*	x
CC(=O)N1CCN(c2nnnn2-c2ccccc2)CC1	-1.6%	2.6%	-1.3%	-1.2%	3.3%	-7.1%
CCCOc1ccc(N2C(=O)CC(N3CCN(c4nc5ccccc5s4)CC3)C2=O)cc1 (configuration not stated)	-18.6%	-14.8%	14.1µM*	9.4%[10 µM]	-6.9%	5.7%
CC1=NCCN1S(=O)(=O)c1ccccc1[N+](=O)[O-]	x	x	6.5%	-4.0%	3.5%	-5.0%
Cc1cc(C)nc(N(C#N)Cc2ccccc2)n1	11.1%	-18.9%	14.1µM*	-22.0%[0.074 µM]	3.9%	27.8%
Cc1onc(-c2ccccc2)c1C(=O)NC(=S)NNC(=O)c1ccc(O)cc1	-11.4%	-17.7%	u	x	2.4%	15.0%
CC(=O)C1=C(O)C(=O)N(Cc2cccnc2)C1c1ccccc1Cl (configuration not stated)	4.5%	-18.3%	u	13.7%	-25.8%	0.7%
OCCC1CN(Cc2ccccc2OC2CCCC2)CCN1Cc1ccsc1 (configuration not stated)	2.4%[46 µM]	x	u	-8.4%[10 µM]	9.8%	-2.5%[9.22 µM]
CC1(C)NC(C)(C)c2nonc2/C1=N\O	2.0%	-3.7%	12.6µM*	7.2%	2.6%	4.8%
Cc1ccc(SCCC(=O)N2CCOCC2)cc1	-2.0%	-6.5%	8.2%	-19.1%[0.074 µM]	7.1%	-3.2%
O=C1/C(=C/c2ccccn2)SC(=S)N1N1CCOCC1	x	x	4.47µM*	-5.3%[10 µM]	7.6%	14.1%[9.22 µM]
CCOC(=O)c1sc2nc3c(cc2c1N)COC(C)(CC)C3 (configuration not stated)	-16.8%	u	u	u	u	-1.2%
CC(CN1c2ccccc2Sc2ccccc21)N(C)C (configuration not stated)	u	-26.4%	u	-187.2%	-6.7%	28.2µM*!
COc1ccc2c(c1)N(C[C@@H](C)CN(C)C)c1ccccc1S2	u	-2.8%	13.2%[20.9 µM]	-48.3%[17.1 µM]	-9.3%[25.5 µM]	-4.6%[20.6 µM]
